Measured values as given in the supplement of paper PMC9254222.
Over roughly 1,100 compounds, “Renilla luciferase signal (cell health) relative to plate median” has its median near 0.97; the highest 2% begin near 1.6. Many of the other results were omitted from the sample, so the highest values are more common in it than they were.

Tested on: HEK293T (UBE3A T485A transfected, BAR Wnt reporter)
Experiment: Renilla luciferase signal (cell health) relative to plate median (fold (linear ratio)); higher = higher Renilla signal
Settings: 24 h
Outline: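 HEK293T cells carrying a transfected BAR firefly luciferase Wnt reporter, TK-Renilla and an expression plasmid were exposed to chemicals at 0.01–100 uM for 24 h, with dosing four hours after transfection. Readout used Dual-Glo luciferase. The firefly/Renilla ratio defined Wnt activity and raw Renilla defined cell health, each median-centred per plate. Figures are means of four biological replicates.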

SMILES | Renilla luciferase signal (concentration: 0.01 uM) | Renilla luciferase signal (concentration: 0.1 uM) | Renilla luciferase signal (concentration: 1 uM) | Renilla luciferase signal (concentration: 10 uM) | Renilla luciferase signal (concentration: 100 uM)
CNC(=O)ON=C(C)SC [Methomyl] | 0.945 | 0.951 | 1.1 | 1.04 | 1.25
CCCCCOC(=O)c1ccccc1C(=O)OCCCCC [Dipentyl phthalate] |  | 0.95 | 0.861 | 0.91 | 1.18
CCC(C)(CC)c1cc(NC(=O)c2c(OC)cccc2OC)on1 [Isoxaben] | 0.906 | 0.789 | 0.94 | 0.964 | 0.549
COC(=O)c1ccccc1N [Methyl 2-aminobenzoate] |  | 1.09 | 1.07 | 1.11 | 1.51
CCOP(=S)(OCC)Oc1ccc([N+](=O)[O-])cc1 [Parathion] | 1.03 | 1.13 | 1.04 | 1.11 | 1.36
COc1ccc(O)c(C(C)(C)C)c1 [2-tert-Butyl-4-methoxyphenol] |  | 0.947 | 0.971 | 1.22 | 1.03
ClC(Cl)(Cl)c1ccccc1 [Benzotrichloride] |  | 0.82 | 0.9 | 0.872 | 1.04
CC1COC(Cn2cncn2)(c2ccc(Oc3ccc(Cl)cc3)cc2Cl)O1 (stereo not drawn) [Difenoconazole] | 1.03 | 1.07 | 0.923 | 0.485 | 0.152
Cc1ccn2nc(S(=O)(=O)Nc3c(F)cccc3F)nc2n1 [Flumetsulam] | 0.963 | 1.07 | 0.959 | 1.07 | 1.67
CCN(CC)N=O [N-Nitrosodiethylamine] |  | 1.02 | 0.957 | 1.07 | 1.08
O=c1n(Cl)c(=O)n(Cl)c(=O)n1Cl [Symclosene] | 1.05 | 0.995 | 0.923 | 1.18 | 1.88
COc1nn(CSP(=S)(OC)OC)c(=O)s1 [Methidathion] | 0.805 | 0.65 | 0.845 | 0.715 | 0.562
CC(C)N(C(=O)SCC(Cl)=C(Cl)Cl)C(C)C [Tri-allate] | 1.05 | 1.11 | 1.06 | 1.06 | 1.76
Nc1c(Cl)cc([N+](=O)[O-])cc1Cl [Dicloran] | 0.651 | 0.765 | 0.894 | 0.77 | 0.167
